Laboratory results taken from PubChem BioAssay (NCATS).
Records with an inconclusive call do not appear. Where a call stands in place of a potency, no number is given. A number with no mark means an inactive call. The source made the active and inactive calls. Calls follow the shape of the dose curve; as a rule, active = well fitted curve in the direction sought with a large enough effect; inconclusive = small, poorly fitted or top-dose-only effect, or another doubt; inactive = no such curve, though single readings can be large; an effect the other way counts as inactive or inconclusive. Peptide text beside a SMILES is read from it.

Legend:
[1] = molecular target: Cellular tumor antigen p53 (Homo sapiens) (UniProt P04637); assay: Primary qHTS for small molecule compounds that upregulate eGFP-tagged delta133p53alpha (in N-terminal) cells. (AID 2060322); settings: NCI-H358 eGFP-delta133p53alpha fluorescence, 24 h; activation: stronger effect = higher value; also: nearly all actives have a fitted effect of over 75% in size; also: potency is read from the fitted curve at half-maximal effect;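 as to activation: cells pre-induced with doxycycline then dosed without doxycycline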
Cellular tumor antigen p53 (Homo sapiens), sequence (P04637 whole entry, looked up): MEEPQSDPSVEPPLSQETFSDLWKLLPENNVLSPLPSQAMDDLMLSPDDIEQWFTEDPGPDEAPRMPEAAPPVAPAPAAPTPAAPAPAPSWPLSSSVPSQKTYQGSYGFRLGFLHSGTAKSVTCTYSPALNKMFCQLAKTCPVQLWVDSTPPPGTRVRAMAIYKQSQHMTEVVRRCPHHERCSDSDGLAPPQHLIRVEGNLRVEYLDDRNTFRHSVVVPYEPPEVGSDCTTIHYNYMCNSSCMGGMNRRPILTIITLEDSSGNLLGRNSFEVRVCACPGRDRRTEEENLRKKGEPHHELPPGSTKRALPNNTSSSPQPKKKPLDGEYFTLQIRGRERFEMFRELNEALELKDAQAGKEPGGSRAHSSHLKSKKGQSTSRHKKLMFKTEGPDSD
Summary of the method: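 NCI-H358 cells pre-induced 24 h with 10 ng/ml doxycycline for eGFP-delta133p53alpha, plated dox-free and exposed 24 h at 37C to titrated compounds. Fixed, Hoechst-stained; gated GFP peak intensity by laser scanning cytometry, normalized to DMSO (0%) and 57.5 uM 5-azacytidine (100%).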

[2] = molecular target: Aldehyde dehydrogenase, mitochondrial (Homo sapiens) (UniProt P05091); assay: qHTS for Inhibitors of the Aldehyde Dehydrogenase Family (ALDH2) Primary screen (AID 2061308); settings: ALDH2 enzyme inhibition qHTS, 1536-well; series mostly up to 56 µM; also: nearly all actives have a fitted effect of over 55% in size
[3] = molecular target: Retinaldehyde dehydrogenase 3 (Homo sapiens) (UniProt P47895); assay: qHTS for Inhibitors of the Aldehyde Dehydrogenase Family (ALDH1A3) Primary screen (AID 2061315); settings: ALDH inhibition qHTS; series mostly up to 56 µM; also: potency is read from the fitted curve at half-maximal effect

Structure (SMILES)	activation [1] [%]	Potency [2]	Potency [3]	Potency [1]
Nc1nc(O)c(C2=C3C(=Nc4ccccc43)C(=O)NCC2)[nH]1	-1.79	inactive	inactive	
COc1cc(O)cc(C)c1C(=O)OC1C(CO)OC(n2ccc(=O)[nH]c2=O)C1OC(C)=O (stereo not drawn)	-6.11	inactive	inactive	
CC(C)S(=O)(=O)NC[C@@H]1CC(c2ccc(N3CCCC3)c(F)c2)=NO1	0.333	inactive	inactive	
C[N+]1(C)[C@@H]2C[C@@H](OC(=O)C(O)(c3cccs3)c3cccs3)C[C@H]1[C@@H]1O[C@@H]12	8.63	inactive	inactive	
CN1C(=O)c2ccccc2NC(=O)[C@]12O[C@@H]2c1cccc(O)c1	-1.53	inactive	inactive	
CC(C)(O)/C=C/CC(C)(O)C1C(O)CC2(C)C3CCC4C(C)(C)C(=O)CCC4(C)C3CCC12C (stereo not drawn)	2.29	inactive	inactive	
CC(C)CCNC(=O)[C@H](CC(C)C)NC(=O)[C@H]1O[C@@H]1C(=O)O	-9	inactive	inactive	
O=C1NC(=Nc2ccccc2F)S/C1=C\c1ccc(C(=O)O)cc1	0.333	inactive	inactive	
CC(C)C(NC(=O)c1ccc(O)cc1)C(=O)N1CCCC1C(=O)Nc1c(O)cccc1C(=O)O (stereo not drawn)	-0.763	inactive	inactive	
C=C1C[C@]23C[C@H]1CC[C@H]2[C@@]1(C)CCC[C@@]2(C)C(=O)O[C@@H]([C@@H]3O)[C@@H]12	12.2	inactive	inactive	
COC(=O)C1=CO[C@@H](O[C@@H]2O[C@H](CO)[C@@H](O)[C@H](O)[C@H]2O)[C@@H]2[C@@](C)(O)[C@@H](O)C[C@]12O	-2.29	inactive	inactive	
C=C1CCC2[C@@](C)(C(=O)O)CCC[C@@]2(C)[C@@H]1CCc1ccoc1 (stereo partly drawn)	1.79	inactive	inactive	
CNC(C)C(=O)NC(C(=O)N1CCCC1C(=O)Nc1cccc2ncccc12)C(C)C (stereo not drawn)	-21	inactive	inactive	
C=CCc1ccc(O[C@@H]2O[C@H](CO)[C@@H](O)[C@H](O)[C@H]2O)c(OC)c1	-19.6	inactive	inactive	
C[C@H]1CC[C@@]2(OC1)O[C@H]1CC3C4CC[C@H]5C[C@@H](O)[C@H](O)C[C@]5(C)C4=CC(=O)[C@]3(C)[C@H]1[C@@H]2C (stereo partly drawn)	14.3	inactive	inactive	
COc1ccc(C2C(C(=O)O)C(C(=O)O)C2c2ccc(OC)cc2O[C@@H]2O[C@H](CO)[C@@H](O)[C@H](O)[C@H]2O)c(O[C@@H]2O[C@H](CO)[C@@H](O)[C@H](O)[C@H]2O)c1 (stereo partly drawn)	7.63	inactive	inactive	
O=C(O)/C=C/c1ccc(O[C@@H]2O[C@H](CO)[C@@H](O)[C@H](O)[C@H]2O)cc1	-3.82	inactive	inactive	
CC(=O)/C=C/C1(O)C(C)CC(O[C@@H]2O[C@H](CO)[C@@H](O)[C@H](O)[C@H]2O)CC1(C)C (stereo partly drawn)	2.68	inactive	inactive	
C/C=C/C1OC2=C(C(=O)OC2(C)O)C(O)C1O (stereo not drawn)	28.2	inactive	inactive	
CC(=O)NC(Cc1ccccc1)C(=O)NC(C(=O)O)C(C)C (stereo not drawn) (Ac-Phe-Val-OH; configuration not given here)	0	inactive	inactive	
C=CC(C)(C)O[C@@H]1O[C@H](CO[C@@H]2OC[C@](O)(CO)[C@H]2O)[C@@H](O)[C@H](O)[C@H]1O	-18.3	inactive	inactive	
C[C@@H]1O[C@@H](O[C@H]2[C@@H]3C=CO[C@@H](O[C@@H]4O[C@H](CO)[C@@H](O)[C@H](O)[C@H]4O)[C@@H]3[C@@]3(CO)O[C@@H]23)[C@H](O)[C@H](O)[C@H]1OC(=O)/C=C/c1ccc(O)cc1	-25.2	inactive	inactive	
O=C(O)CCc1cc2ccoc2cc1O[C@@H]1O[C@H](CO)[C@@H](O)[C@H](O)[C@H]1O	6.11	inactive	inactive	
C/C=C(\C)C1C(C)=CC2CCC(OS(=O)(=O)O)C(C)C2C1/C=C/C=C/C(=O)O (stereo not drawn)	0.893	inactive	inactive	
CC(C)C(=O)OC[C@H]1O[C@H](O[C@H]2O[C@H](CO)[C@@H](O)[C@H](O)[C@H]2O)[C@H](O)[C@@H](O)[C@@H]1O	-6.11	inactive	inactive	
CC(C)C(O)(CO)CCO[C@@H]1O[C@H](CO[C@H]2OC[C@](O)(CO)[C@H]2O)[C@@H](O)[C@H](O)[C@H]1O (stereo partly drawn)	-13	inactive	inactive	

Structure (SMILES)	activation [1] [%]	Potency [2]	Potency [3]	Potency [1]
O=C(Nc1ccc(C(O)(C(F)(F)F)C(F)(F)F)cc1)c1ccc(C(F)(F)F)cc1	0	inactive	inactive	
CC(C)(O)[C@@H]1CC[C@]2(CO)[C@@H](O)CC[C@](C)(O)[C@H]2[C@@H]1O[C@@H]1O[C@H](CO)[C@@H](O)[C@H](O)[C@H]1O	1.53	inactive	inactive	
COc1c2c(cc3c1-c1c(cc4c(c1OC)OCO4)CC(C)C(C)C3)OCO2 (stereo not drawn)	-6.87	inactive	inactive	
CCN(CC)CCCCCCNc1cc(OC)cc2c(C)ccnc12	-2.86	inactive	2.51 µM (active)	
CN1CCN(C(=O)c2cc3cc(Cl)ccc3[nH]2)CC1	-0.893	inactive	inactive	
CCCN(CCc1ccsc1)C1CCc2c(O)cccc2C1 (stereo not drawn)	2.68	inactive	inactive	
NC(=O)c1cnc(NCCc2ccc(O)c(Cl)c2)nc1NCc1ccccc1		inactive	inactive	9.53 µM (active)
C[C@@H]1O[C@@H](O[C@H]2[C@@H]3C=CO[C@@H](O[C@@H]4O[C@H](CO)[C@@H](O)[C@H](O)[C@H]4O)[C@@H]3[C@@]3(CO)O[C@@H]23)[C@H](OC(=O)/C=C/c2ccccc2)[C@H](O)[C@H]1O	4.46	inactive	inactive	
CC(NC(=O)[C@H](Cc1ccccc1)NC(=O)OCc1ccccc1)C(=O)CF (stereo partly drawn)	-5.67	inactive	inactive	
C/C=C/C=C/C(O)=C1/C(=O)[C@]2(C)C(=O)[C@@](C)(O)[C@H]1[C@H]([C@@]1(C)OC(=O)C(C)=C1O)[C@H]2C(=O)CC/C=C/C	-10.7	inactive	inactive	
CC(=O)O[C@@H]1c2c(C)coc2C(=O)[C@@]23O[C@@H]2CC[C@H](C)[C@@]13C	-2.68	inactive	inactive	
Cc1cc(-c2ncc(-c3cccnc3)cc2/C=C/c2ccccc2)cnc1-c1cccnc1	15.7	inactive	inactive	
O=[N+]([O-])c1ccc(Oc2ccc3c(c2)CCC(c2ccccc2)O3)nc1 (stereo not drawn)	2.33	inactive	inactive	
COC(=O)C1=CO[C@@H](O[C@@H]2O[C@H](CO)[C@@H](O)[C@H](O)[C@H]2O)[C@@H]2[C@@H](C(=O)OC)[C@@H](O)C(O)[C@H]12 (stereo partly drawn)	-19.8	inactive	inactive	
CC(=O)C12OC(C)(C)OC1CC1C3CCC4=CC(=O)C=CC4(C)C3(F)C(O)CC12C (stereo not drawn)	-9.67	inactive	inactive	
O=C(O)Cc1ccccc1Oc1ccc(Cl)cc1Cl	-3.35	inactive	inactive	
CCCNc1ccc2ncc(-c3ccc4[nH]ncc4c3)n2n1		inactive	inactive	2.39 µM (active)
C[N+]1(C)[C@@H]2CC[C@H]1CC(OC(=O)C(O)c1ccccc1)C2 (stereo partly drawn)	13.7	inactive	inactive	
C[C@]12CC[C@@H]3c4ccc(O)cc4CC[C@H]3[C@@H]1C[C@@H](O[C@@H]1O[C@H](C(=O)O)[C@@H](O)[C@H](O)[C@H]1O)[C@@H]2O	-6.33	inactive	inactive	
C=C1C(=O)OC2C(OC(=O)C=C(C)C)C(C)=C3C(=O)C=C(C)C3C(O)C12 (stereo not drawn)		inactive	inactive	14.8 µM (active)
C[C@@]12C(=O)N(c3ccc(C(=O)Nc4cccc5cccnc45)cc3)C(=O)[C@@H]1[C@@H]1C=C[C@H]2C1	18.3	inactive	inactive	
CC(O)(CC(=O)O)CC(=O)O[C@@H]1[C@@H](O)[C@H](OCCc2ccccc2)O[C@H](CO)[C@H]1O (stereo partly drawn)	3.82	inactive	inactive	
C[C@@H]1CN(Cc2ccccc2)C[C@H]1c1nc2c(cnn2C2CCOCC2)c(=O)[nH]1	18.8	inactive	inactive	
Cc1c(C(=O)NCCCO)cnn1-c1nc(-c2cccc(C(F)(F)F)c2)cs1		inactive	inactive	9.53 µM (active)
C=C1C(=O)OC[C@H]2C(C(=O)O)=CC3CC(C)(C)C[C@@]132 (stereo partly drawn)	13.4	inactive	inactive	
